Experimental data from the supplement of paper PMC3334620.
Whole data set: some 33,000 sequences, median “E-score (-0.5 to 0.5)” near -0.012, cut for the highest 2% near 0.29. Shown is part of a subset that was picked to be rich in the highest values.

Molecular target: T1, Ybr033w (UniProt P38073)
T1 sequence: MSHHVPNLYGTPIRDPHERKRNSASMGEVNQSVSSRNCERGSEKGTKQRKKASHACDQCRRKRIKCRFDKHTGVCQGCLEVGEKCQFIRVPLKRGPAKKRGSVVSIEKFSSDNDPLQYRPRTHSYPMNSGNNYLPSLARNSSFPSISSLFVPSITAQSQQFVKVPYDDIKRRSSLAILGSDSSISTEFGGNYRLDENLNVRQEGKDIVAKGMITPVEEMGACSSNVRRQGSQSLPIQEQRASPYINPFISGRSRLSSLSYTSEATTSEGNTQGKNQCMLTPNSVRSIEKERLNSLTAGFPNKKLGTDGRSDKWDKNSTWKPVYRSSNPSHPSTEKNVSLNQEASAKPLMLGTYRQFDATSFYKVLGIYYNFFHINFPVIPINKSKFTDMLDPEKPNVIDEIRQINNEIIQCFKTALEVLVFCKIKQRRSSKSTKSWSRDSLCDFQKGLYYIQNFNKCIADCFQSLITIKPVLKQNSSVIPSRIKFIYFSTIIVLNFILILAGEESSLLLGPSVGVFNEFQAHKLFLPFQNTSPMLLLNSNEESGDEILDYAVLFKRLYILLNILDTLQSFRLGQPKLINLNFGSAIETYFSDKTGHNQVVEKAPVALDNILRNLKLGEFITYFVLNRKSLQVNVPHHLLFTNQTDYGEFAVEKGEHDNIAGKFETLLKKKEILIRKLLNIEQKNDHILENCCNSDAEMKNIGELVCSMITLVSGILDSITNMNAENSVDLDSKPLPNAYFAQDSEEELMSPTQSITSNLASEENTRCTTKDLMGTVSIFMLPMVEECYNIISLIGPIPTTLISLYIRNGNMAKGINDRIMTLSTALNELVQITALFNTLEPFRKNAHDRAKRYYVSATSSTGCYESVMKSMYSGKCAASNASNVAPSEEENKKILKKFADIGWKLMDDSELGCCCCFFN
Experiment: PBM E-score (8-mer binding enrichment) (E-score (-0.5 to 0.5)); higher = stronger / more preferred TF binding
Conditions: protein concentration: 200 nM; construct: GST-full length
How it was run: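 Universal all-10-mer Agilent arrays, fresh or stripped once, were converted to double-stranded form by primer extension. GST-tagged yeast transcription factors from PURExpress in vitro transcription/translation, full-length or DNA-binding domain only, were applied at about 100-200 nM and detected with fluorescent anti-GST. After masliner normalisation, the Universal PBM Analysis Suite scored each ungapped eight-base word together with its reverse complement by E-score.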

Sequence	PBM E-score
AATCCAGA	0.295
ATTTTCAG	0.148
GTAATCTA	0.207
ACGCATTG	-0.0453
AGGAAGAA	0.36
AGCTTACT	0.0872
GATATTCC	0.417
ACTTATAG	0.0878
CATTGTTA	-0.015
TCCCCTCA	-0.098
ACTTCCGA	-0.0181
AGGATTAA	0.361
ATTACAGG	0.326
AAATATCT	0.295
AGCTCTGC	-0.255
CCAGAATA	0.0783
ATTAACGG	0.159
ATTCGAGA	0.023
TAATAGAA	0.198
CACTACTA	0.094
CACGAGTA	0.0368
AAATATCC	0.273
CTATCTGC	-0.0829
GAAAAATC	0.381
TGCCAACA	0.0786

Sequence	PBM E-score
CGTCTGTA	-0.11
CGAATTGC	-0.0195
AGGAAATC	-0.0432
ACATATTG	0.193
AGAACTAT	0.275
GCGGATAA	0.416
CTGATTTA	0.156
ATAGATTG	0.107
TAACTATA	0.242
AGAACAGG	-0.125
ATTTTCTG	0.0635
ATCTATTA	0.327
AAAAATCC	0.287
GGTAAATA	0.225
GGAGAACA	0.026
CTTAAAGA	-0.102
ATTCTTCA	0.129
AGTATTCA	0.142
ATTTTTGC	0.308
AGAGACTA	-0.0151
AGTGAATC	0.0239
TAAATATA	0.353
ATGCTGCG	-0.15
AAAATGGT	0.319
AATTTACC	0.103

Sequence	PBM E-score
GATATTAC	0.31
GTAACCAC	-0.255
CTTAGCTC	-0.12
ATTAATGC	0.22
ATTAAAAG	0.223
CTGCGGTC	-0.262
CAGGCTGC	-0.118
AGGAACAG	-0.0964
CACTAGTA	0.0533
ATAATCCG	0.383
AAAATCTG	0.235
GGGATAAA	0.317
AAAGTTGT	0.302
AGGATCAG	-0.166
CCGGATAA	0.454
CCGGATCC	-0.129
CTATGATA	0.113
AGCCACCA	0.0237
GCATTATA	0.0824
GATACATC	-0.0274
CCTAGGAC	-0.087
CAAAAATC	0.236
GCTAGGCA	-0.146
CTGGAAAA	0.377
AGGAATCG	0.116

Sequence	PBM E-score
GGGGCTCA	-0.219
AATATCAC	0.239
TGATATAA	0.179
GTCGTTTA	0.0819
CGAGACCA	-0.0425
TGGTCGAA	-0.209
CTCCTCGC	-0.257
TGGATCCA	-0.0233
AATCTGGG	0.00147
CATTACGA	0.0351
AACCTTTC	-0.0863
GTAAACAC	0.0587
GACATTCA	0.0222
CCAGATCG	-0.0568
GTAGTAAA	0.188
GGAAAAGA	0.0452
ATGATCCA	0.162
AATTCCGG	0.154
ATTAAGTG	0.167
AACCTGCC	-0.0858
AGGAACAC	0.193
GCGAGGAA	0.125
GCCGGTTA	-0.0903
GAAGCGCC	-0.0866
CCTCCAAG	-0.176

Sequence	PBM E-score
ACTTTTAG	0.0501
AAAAGACC	-0.141
CTTTTTCC	0.361
GAAGCTGA	0.135
AACCCAGT	-0.102
ACACCGTC	-0.0477
CAGGCTGA	-0.237
AATATCGA	0.164
ATGTTAAA	0.289
CATATTTA	0.28
AATCGGGG	-0.125
TATATTAA	0.324
ACTTTATC	0.277
ATAGATAA	0.28
GGGTCCTA	-0.279
GAGTAATC	0.132
AACGGCTC	-0.0166
AAATTACG	0.111
GTACGCTA	-0.178
ATATGAGC	-0.0174
CTCCATGA	0.0454
CTTATTTA	0.106
AATAATAT	0.388
TATAAATA	0.289
AGGTCAGG	-0.233

Sequence	PBM E-score
GGAATTAA	0.349
AAATACTA	0.224
AGGTAGTC	-0.165
AATTTTAA	0.285
AAATTAGG	0.138
GTGGAAAC	-0.0663
AGAAATAC	0.104
ACAGTCGC	-0.136
AATTTTCA	0.252
ATCTTTAC	0.203
GCATAATA	0.198
ACAAATAT	0.287
AAAAACCG	0.134
CACTTGCA	-0.0412
TACCTTGA	0.0473
TACAAGCA	0.189
ATAGCCAT	0.0973
TTGGGAAA	0.294
AGGAAGAC	-0.214
AAAATATT	0.364
TAAAACAA	0.177
ATCTAGAC	0.107
TAATAATA	0.33
AAAATTTT	0.293
CTGCCCAC	-0.165

Sequence	PBM E-score
CTCTGGCC	-0.15
TAAATTAA	0.283
AACTAATG	0.29
AGTTGTTC	0.337
CAGGGTAC	-0.158
GGTGAATA	0.127
TAACAATA	0.273
GATCTGCA	-0.215
AAGAAAAT	0.331
GATCGACC	0.0146
GTGGATAA	0.169
ATTTAATC	0.352
AGATCTTC	0.137
CGTAGATA	0.0341
CCGGAACC	-0.16
ACAAATAG	0.167
CATTCTAA	0.165
TTAATTAA	0.241
ATCGCTAA	0.0959
TCACCTAA	0.0978
CATATAAA	0.174
AAGAATAT	0.149
